Measurements from ChEMBL document CHEMBL3988442, “University of Dundee, Small-Polar-MMV Screening Library” (2021).
Hit rate of the full screen: of about 69,000 compounds, about 420 (0.61%) showed an effect of 50% or more. Only a selection was taken, and strong results are over-represented in it overall.

biological target: T1, Histidine--tRNA ligase (Leishmania infantum) (UniProt A4I591); experiment: Leishmania infantum Histidine tRNA synthetase (LdHisRS); format: functional; set-up: scale not given: in the data most compounds retested in dose-response had high values; settings: 30 µM
T1 sequence (whole entry): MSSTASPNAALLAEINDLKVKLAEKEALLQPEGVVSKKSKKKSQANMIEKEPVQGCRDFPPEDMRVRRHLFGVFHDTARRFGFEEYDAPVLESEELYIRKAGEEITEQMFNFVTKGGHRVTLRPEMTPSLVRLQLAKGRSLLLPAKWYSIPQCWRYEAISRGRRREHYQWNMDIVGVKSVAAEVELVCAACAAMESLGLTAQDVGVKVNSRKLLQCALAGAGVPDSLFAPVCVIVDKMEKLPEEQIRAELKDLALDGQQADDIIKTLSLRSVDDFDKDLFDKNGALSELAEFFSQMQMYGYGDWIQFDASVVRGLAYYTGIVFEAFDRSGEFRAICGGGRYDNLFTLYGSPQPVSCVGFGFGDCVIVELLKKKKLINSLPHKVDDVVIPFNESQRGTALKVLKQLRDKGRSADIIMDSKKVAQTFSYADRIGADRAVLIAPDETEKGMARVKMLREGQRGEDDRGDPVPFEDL

Structure (SMILES) | Percent Effect [%]
O=C(N[C@@H]1CN(c2ncccn2)[C@@H]2CCCO[C@@H]21)c1cnccn1 | 18.9
O=C(c1cc(=O)n(-c2ccccc2)[nH]1)N1CCOCC(O)C1 (stereo not drawn) | 6.2
CC1=N[C@@]2(CC[C@@H]3CN(CC(=O)N(C)C)C[C@@H]32)C(=O)N1CC1CC1 | 23.1
CNC1CCN(C2CCN(c3ccc(-c4ccco4)cc3)CC2)CC1 | 42.1
CCCn1nc2c(cc1=O)CN(c1ncnc3ccsc13)CC2 | 83.8
O=C(NC1CC1)[C@H]1COC[C@H]2CN(c3ncc(F)cn3)C[C@H]21 | 12
COC[C@@]12CCO[C@@H]1CCN(Cc1ccc(C)s1)C2 | -2
CNC(=O)[C@@H]1[C@@H](c2ccccc2)CN2CCN(Cc3cccs3)C[C@H]12 | 6.12
O=C(NC[C@@]1(COc2cnccn2)C[C@@H](O)[C@@H](O)C1)C1CC1 | 5.41
COc1ccc(NC(=O)N2CCCC2c2ccncc2)cn1 (stereo not drawn) | 13.2
Cn1cc(NC(=O)N2CCC(c3ccccc3)CC2)ccc1=O | 102
O=C(c1cscn1)N1CC[C@@H]2[C@@H]1CCN2c1ccccn1 | 10.5
CN1CCN(C(=O)[C@@H]2CC[C@@H]3[C@@H](CCN3c3ncccn3)O2)CC1 | 14
Cn1cc(NC(=O)N2CCC2c2ccccc2)ccc1=O (stereo not drawn) | 108
CC(C)c1nnc2n1CCN(C(=O)c1ccc(Cn3cccc3)cc1)C2 | 14.9
Cc1nc([C@@H]2C[C@@H]3CCN(C(=O)c4ccsc4)C[C@H]3O2)no1 | 0
CNc1nc2c(s1)C(c1ccccc1F)CC(=O)N2 (stereo not drawn) | 70
COc1cccc(-c2ccc(CNC(=O)c3ccc(=O)n(C)c3)cc2)c1 | 14.6
COc1cc(-n2cc(CCO)cn2)ccc1NC(C)=O | 31.6
COc1cccn(CC(=O)N(C)CCOc2cc(C)cc(C)c2)c1=O | 105
Cc1c(-c2cc(C(F)(F)F)nc(N3CCC(N)CC3)n2)cnn1C | 19.4
CCCn1nc2c(cc1=O)CN(CCN1CCCC1=O)CC2 | 23.7
CC(C)CS(=O)(=O)N1C[C@H]2C[C@H](C(=O)N3CCOCC3)[C@@H](C1)O2 | 1.89

Structure (SMILES) | Percent Effect [%]
O=C(N[C@@H]1CN(c2ncccn2)C[C@@H]2CCCO[C@@H]21)c1ccnnc1 | 22.9
O=C(N[C@@H]1CN(c2ncccn2)C[C@@H]2CCCO[C@@H]21)c1cccnc1 | 2.86
CNc1nc2c(s1)C(c1c(Cl)cccc1Cl)CC(=O)N2 (stereo not drawn) | 74.3
Cn1cc(CCC(=O)N2C[C@@H]3CC[C@H](C2)N(Cc2ccccn2)C3)cn1 | 24.1
Cc1nn(C)c(C)c1C1CCCN1Cc1nc(C)c2ccccc2n1 (stereo not drawn) | 46
COCCCN1C(=O)CC[C@H]2CN(Cc3ncc[nH]3)CC[C@H]21 | -49.3
O=C1CC[C@H]2CN(c3ncc(F)cn3)CC[C@H]2N1CCc1ccccn1 | 4.84
CCC(=O)NCC(=O)Nc1c(C)cnn1Cc1cc(F)ccc1F | 14.5
Cc1nc(C)n(CC2CCCN2Cc2nc(C)c3ccccc3n2)n1 (stereo not drawn) | 56.5
Cc1nnc([C@@H]2CC[C@@H]3[C@@H](CCN3C3CCOCC3)O2)o1 | 2.63
CN(C(=O)CN1CCc2nn(C)c(=O)cc2C1)c1nccs1 | 65.9
CNc1nc2c(s1)C(c1cc(Cl)ccc1F)CC(=O)N2 (stereo not drawn) | 42.5
Cn1cc(N2C(=O)CC[C@@H]3[C@H]2CCN3Cc2nccs2)cn1 | 9.72
Cc1ccc2c(c1)C1(CC2)CCN(c2nncs2)CC1 | 24.8
COc1cccc(CN2C[C@@H]3COC[C@]3(COc3cccnc3)C2)c1 | 19.3
CCCc1ccc(CN2CCC3(CC2)CNC(=O)C3)o1 | 11.7
O=C(c1cscn1)N1CC[C@@H]2[C@@H]1CCN2CC1CCOC1 (stereo partly drawn) | 13.2
c1cncc(-c2ccc3c(c2)CCC32CCN(Cc3ccco3)CC2)c1 | 44
CCN1C(=O)C[C@@H]2[C@@H]1CCN2S(=O)(=O)c1cccc(C)c1 | 0
CC(C)CN1C[C@H]2C[C@H](C(=O)N3CCCC3)[C@@H](C1)O2 | 13.2
c1csc(C2(NCc3csc(C4CC4)n3)CCCC2)n1 | 51.6
O=C(CN1C[C@H]2C[C@H](OCc3ccccc3)C[C@H]2C1)N1CCOCC1 | 15.7
CCn1nc2c(cc1=O)CN(CC1CCCCO1)CC2 (stereo not drawn) | 0

Structure (SMILES) | Percent Effect [%]
Cc1cnccc1-c1cnn(CCNC(=O)c2ccccn2)c1C1CC1 | 4.25
Cc1nc2c(c(N3CCN(c4ncccc4C(N)=O)CC3)n1)CCNC2 | 12.9
c1cc2nccc(CC3CCCN(Cc4c[nH]cn4)CC3)c2cn1 (stereo not drawn) | 24.7
O=C(C1CCOCC1)N1C[C@H]2CCC[C@@]2(COc2ccccn2)C1 | 0
Cn1nccc1C(=O)N1C[C@@H]2CC[C@H](Oc3cccc(F)c3)[C@@H]2C1 | 18
NC(=O)Cn1cc(NC(=O)N2CCC(c3ccccc3)CC2)cn1 | 16.5
c1cc2nccc(CC3CCCN(C4CCOCC4)CC3)c2cn1 (stereo not drawn) | 22.7
COc1ccc(CN2CCO[C@H]3CN(C(=O)C4CC4)CC[C@H]3C2=O)cc1 | 11.1
COCCN1CCN(Cc2ccc(C(C)=O)cc2)[C@H]2CS(=O)(=O)C[C@H]21 | 22.2
O=C(c1cscn1)N1C[C@H](OCc2cccnc2)[C@H]2COC[C@H]21 | 9.72
NC(=O)C1=NC2=NS(=O)(=O)c3ccccc3N2N1Cc1ccc(Cl)cc1 | 58.1
Cc1cc(C)cc(NC(=O)Nc2c(O)oc3ccccc3c2=O)c1 | 16.1
O[C@@H]1C[C@@](CNCc2ccccn2)(COc2cccnc2)C[C@@H]1O | 12.2
NC(=O)NC(=O)CCN1CCN(CC2CC2)c2ccccc21 | 81.2
COc1ccc(-n2cc(CCO)cn2)cc1C(N)=O | 34.2
Cn1nc2c(cc1=O)CN(Cc1nc(-c3cccnc3)no1)CC2 | 10.3
O=C(c1cscn1)N1C[C@H]2CCCC(OCc3cccnc3)[C@H]2C1 (stereo partly drawn) | 17
Cn1ccnc1Sc1ccc(N)cn1 | 91
CCN1C[C@@H]2CN(C(=O)c3ccsc3)C[C@@H]2C1=O | -28.6
Cn1cc(C(=O)N[C@H]2CN(Cc3nccs3)[C@@H]3CCCO[C@H]23)cn1 | 28.6
O=C(CCNCc1cccc(O)c1)N1CCc2sccc2C1 | 85
Cc1occc1CN(C)C(=O)Nc1ccc(=O)n(C)c1 | 102
COCCN1CC[C@H]2CN(Cc3ccc(C)s3)C[C@@H]2C1=O | 7.69

Structure (SMILES) | Percent Effect [%]
O=C(Cc1cccc(F)c1)N1C[C@H]2CN(Cc3cccnc3)C[C@H]2C1 | 3.85
COc1ccc(CN2C[C@@H]3CC[C@H](C2)N(S(C)(=O)=O)C3)cc1 | 10
COCc1nc2c(o1)CN(C(=O)NCc1ccccc1)C2 | 16
c1cncc(-c2ccc3c(c2)C2(CC3)CCN(c3nncs3)CC2)c1 | 53.3
Cc1cnc(CNCc2cnc(-c3ccccc3C)s2)cn1 | 11.7
O=C([C@H]1C[C@@H]2CCN(c3cccc(F)c3)C[C@H]2O1)N1CCCCO1 | 22.2
Cn1cnc2c1CCN(Cc1nc(COc3ccc(F)cc3)no1)C2 | -98.5
CCn1nnc2c1C(COCC(=O)N(C)C)CN(Cc1ccoc1)C2 (stereo not drawn) | 5.66
Cc1ccoc1C(=O)N1CC[C@H]2[C@@H]1CCC(=O)N2c1cccnc1 | 23
COCC(=O)N1CCC2(CC1)NC(=O)[C@H]1CN(C(=O)N(C)C)C[C@H]12 | 25.2
Cc1nn(CCC#N)c(C)c1[C@@H]1C=C[C@@H](NCc2cccc(Cl)c2)C1 | 50
COc1ccc(-n2cc(CNC(=O)c3ccccn3)nn2)cc1 | 18.8
CCCc1nc(CNC2(c3nccs3)CCCC2)cs1 | 15.1
Cc1ccc(C(=O)N(C2CC2)C2CC(=O)NC2=O)cc1F (stereo not drawn) | 8.47
Cc1ccc(-c2nc(CC(=O)N3CCN(c4cnccn4)CC3)cs2)o1 | 28.7
COc1ccc(CN2CCn3cccc3C2C)cc1F (stereo not drawn) | 29.5
CC(=O)N1CCO[C@@H]2CN(Cc3ccccc3Cl)C[C@@H]2C1 | 11.7
CC(C)c1nc(CC(=O)Nc2nc(CN3CCCCCC3)cs2)cs1 | 53.3
Cc1nc(CN(C)C2CCN(Cc3nc4ccccc4n3C)C2)no1 (stereo not drawn) | 10.3
CCN1c2ccc(-c3cncn3CCCn3ccnc3C)cc2CC1C (stereo not drawn) | 48.3
CCN1C(=O)CC[C@@H]2N(C(=O)CCn3nccc3C)CCCC[C@@]21C | 15.7
FC1(F)CCN(Cc2cccnc2)CC12CCN(c1ccccc1)C2 (stereo not drawn) | 57.3
Cn1nc2c(cc1=O)CN(Cc1nc(-c3ccco3)no1)CC2 | 91.4

Structure (SMILES) | Percent Effect [%]
c1ccc(Cn2cc(CNCC3CCCN3c3cccnn3)cn2)cc1 (stereo not drawn) | 53
C[C@H](NC(=O)N1CCC(Cc2ccccc2)CC1)C(=O)O | -5
CCn1nc2c(cc1=O)CN(Cc1nc(-c3ccco3)no1)CC2 | 33
CC(C)NC(=O)N1CC[C@H]2[C@H]1CCN2c1ncccn1 | 15.4
Cc1nc(CN2CCc3nn(C)c(=O)cc3C2)oc1C | 14.9
COC[C@]12COC[C@H]1CN(S(=O)(=O)c1cccnc1)C2 | 14
CN(C)c1ncc(-c2c(-c3ccccc3)ncn2C(CO)C(=O)O)cn1 (stereo not drawn) | 72.8
Cc1cc(N2CCOCC2)ccc1NC(C)c1nc(C(C)C)no1 (stereo not drawn) | 39.1
O=C1[C@H]2CN(S(=O)(=O)c3cccs3)C[C@H]2CN1CC1CC1 | 21.4
Cn1ncc2c1NC(=O)CC2c1ccccc1Cl (stereo not drawn) | 14.3
Clc1cc(NCc2ccncc2)nc2[nH]ccc12 | 71.1
Cc1c(CS(C)(=O)=O)cccc1NC(=O)CC1CCCC1 | 11.7
CNc1cc(C)nc(-c2cc(NC3CCNCC3)nc3[nH]ccc23)n1 | 32.6
CCCN1C[C@H]2CC[C@@H]1CN(Cc1cccc(-n3cccn3)c1)C2 | 14.2
O=C1O[C@@H]2CN(c3cnccn3)C[C@@H]2N1CCCc1ccc(F)cc1 | 11
Clc1ccc(C2(CNC3=NCCN3)CCCCC2)cc1 | 50
CNC(=O)[C@@H]1[C@@H](c2ccccc2)CN2CCN(Cc3ccccn3)C[C@H]12 | 8.16
Cc1ncsc1C(=O)N1CC[C@@H]2[C@@H](CC1)OCCN2c1cccnc1 | 10.5
Cn1cc(NC(=O)c2cccc(C(F)(F)F)c2)c(=O)n(C)c1=O | 22.9
Cc1ncc2c(n1)CN(CC1CCCCO1)CC2 (stereo not drawn) | 25.7
CN1CCO[C@@H]2CN(C(=O)Cc3cccs3)CC[C@@H]2C1 | 2.73
